Reference: the supplement of paper PMC10681739

Legend:
ETS1 [1] = molecular target: T1, ETS1 (UniProt P14921); experiment: ETS1 binding intensity (PBM fluorescence), ETS1 alone (arbitrary fluorescence units); higher = stronger binding; conditions: ETS1 concentration 1 nM; RUNX1 concentration 0 nM
T1 sequence: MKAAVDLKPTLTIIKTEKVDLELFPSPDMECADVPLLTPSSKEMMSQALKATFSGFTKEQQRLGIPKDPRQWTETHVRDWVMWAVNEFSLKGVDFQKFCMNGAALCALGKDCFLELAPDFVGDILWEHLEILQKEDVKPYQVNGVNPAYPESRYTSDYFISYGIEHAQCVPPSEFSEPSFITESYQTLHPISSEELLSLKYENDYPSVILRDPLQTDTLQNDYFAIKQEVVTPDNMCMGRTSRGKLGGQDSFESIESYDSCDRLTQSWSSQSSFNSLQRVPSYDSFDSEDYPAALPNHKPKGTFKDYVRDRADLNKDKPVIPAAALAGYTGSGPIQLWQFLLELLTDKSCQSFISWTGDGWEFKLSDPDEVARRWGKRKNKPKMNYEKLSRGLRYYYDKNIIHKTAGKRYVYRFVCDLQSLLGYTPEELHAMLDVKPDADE

RUNX1 [2] = molecular target: RUNX1 (UniProt Q01196); experiment: RUNX1 binding intensity (PBM fluorescence), RUNX1 alone (arbitrary fluorescence units); higher = stronger binding; conditions: RUNX1 concentration 2 nM; ETS1 concentration 0 nM
Chain of RUNX1 (Q01196 whole entry): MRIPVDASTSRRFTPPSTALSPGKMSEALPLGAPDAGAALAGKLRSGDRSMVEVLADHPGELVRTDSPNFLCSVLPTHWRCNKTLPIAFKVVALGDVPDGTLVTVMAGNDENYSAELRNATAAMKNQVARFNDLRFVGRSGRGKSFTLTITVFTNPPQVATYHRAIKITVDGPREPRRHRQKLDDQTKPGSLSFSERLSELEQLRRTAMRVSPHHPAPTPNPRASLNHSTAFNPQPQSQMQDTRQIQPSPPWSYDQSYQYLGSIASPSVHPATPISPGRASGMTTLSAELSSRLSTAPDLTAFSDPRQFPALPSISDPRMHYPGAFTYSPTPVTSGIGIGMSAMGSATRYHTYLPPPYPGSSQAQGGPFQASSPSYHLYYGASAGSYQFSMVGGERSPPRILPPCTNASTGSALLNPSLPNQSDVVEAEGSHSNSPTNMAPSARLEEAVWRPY
Description: (§1)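 Cooperative gcPBM on 36-bp genomic probes with neighbouring ETS1 and RUNX1 sites. Recombinant human RUNX1 (2 nM) was incubated alone or with ETS1 (25 nM) and detected with anti-RUNX1 antibody plus Alexa488 secondary. Values are medians over 4 replicate spots; the RUNX1+ETS1 data were normalised to the RUNX1-only data. The probes sit in constant array flanks that are not printed.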

ETS1 [3] = molecular target: T1, ETS1; experiment: ETS1 binding intensity (PBM fluorescence) in presence of RUNX1, normalised to ETS1-only experiment (arbitrary fluorescence units); higher = stronger binding; conditions: ETS1 concentration 1 nM; RUNX1 concentration 25 nM
RUNX1 [4] = molecular target: RUNX1 (UniProt Q01196); experiment: RUNX1 binding intensity (PBM fluorescence) in presence of ETS1, normalised to RUNX1-only experiment (arbitrary fluorescence units); higher = stronger binding; conditions: RUNX1 concentration 2 nM; ETS1 concentration 25 nM
Description: as §1
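Throughout, for RUNX1 binding intensity (PBM fluorescence) in presence of ETS1, normalised to RUNX1-only experiment: Full-length recombinant human ETS1 or RUNX1 bound to double-stranded 36-bp genomic probes on microarrays, detected by protein-specific primary antibody and Alexa488 secondary, spot fluorescence as median of four replicate spots.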
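Throughout, for RUNX1 binding intensity (PBM fluorescence), RUNX1 alone: Full-length recombinant human RUNX1 bound to double-stranded 36-bp genomic probes on a high-density microarray, scored as Alexa488 fluorescence per spot via anti-RUNX1 antibody, median of four replicate spots.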

Sequence | ETS1 binding intensity (ETS1 [1]) | RUNX1 binding intensity (RUNX1 [2]) | ETS1 binding intensity (ETS1 [3]) | RUNX1 binding intensity (RUNX1 [4])
GAGAGGAGGATGTTGTCAGATACCCACAAATGAGAA | 566 | 812 | 621 | 889
GAGGCGTTTCCGCCTCCTTTTCGCGGTTGCCTTCTC | 639 | 1060 | 761 | 2790
GGCCAGGCAGGAAGTCCCGCGCCACAAGCGGCCGTC | 3050 | 758 | 3300 | 1230
AAGGCGGTACTTCCTCCAGCATTTGCCGCAAGTTAT | 417 | 768 | 535 | 1250
GCCCAATTCCCGAATCCGGTCTGCGGCGCGCTCGGG | 583 | 768 | 507 | 1170
GAAGCCCAACAGGATGCCGAGTAACCACCCACTGAA | 1040 | 822 | 1120 | 924
CCTGGTCCGGAAGCGCTGTCCCCGCCTCCCGCATAG | 1950 | 822 | 2430 | 1430
AATAAAGCTACAGACTTCCGCCCACAGGTCGCCGCT | 1020 | 789 | 1280 | 1360
TGTGTCACTTCCCTATCTGTTGCGGTTGTTCACTCC | 409 | 1340 | 841 | 2930
GTTATTCTCCCCTTCCTGTGGTGTGTTTTGATGGTA | 702 | 1120 | 626 | 1590
AGCAGGAAGTATGTTGAAAGTCATAACCACAGCAAA | 908 | 776 | 3050 | 1020
TGGAAGAGGGCAGGAAGTGTTGTGGTCACTCCCACC | 4450 | 856 | 28900 | 1530
GGGGCTGTGCTTCCGGCTGTTTGTGCGGTTTTGTGC | 1650 | 1520 | 6750 | 4340
GAGCCCAACCGGCATCCGTCGCGGTTGGACGTGGGC | 343 | 761 | 490 | 1070
AAAGGCGGAAGGGGGGCAGGGAACCCACAAAACAGA | 457 | 959 | 610 | 857
AGATGAGGAAGTTGGGGTTTAGAGTGGTTAAACTGT | 502 | 698 | 655 | 1020
TGAGTCACATCCTGCAGGGCTGCGGTATCCTGGCTT | 773 | 928 | 1680 | 3310
CCCGGAAACTCAACTGCCCACTGCTGCGGCCGCCAT | 599 | 1070 | 708 | 1090
CTTAGTGGGGCAGGATGTGGTCAGGGAAGCTGATCT | 4440 | 836 | 29900 | 7670
CCGCCACCGGAAGCGCCCTCCTAATCCCCGCAGCGC | 6290 | 978 | 6170 | 1920
TGCTTCTGAGGAAGTGATCTGTGGTCAAAGAAAGAA | 747 | 891 | 2040 | 1180
GAAAGACAGGATGTGGGATAGATCTCAACCACCTTT | 2590 | 817 | 4970 | 4740
GCCGTCACTTCCGTCATTCAAACCGCCCGCCAATGG | 823 | 1050 | 1160 | 2520
